Reference: PubChem BioAssay (NCATS)
Values joined by “and” are separate entries in the source; they are usually repeats but may differ in a detail not shown here. Identical values can stand only once. Results filed as inconclusive are left out. The source holds several records for some structures; these can differ, active in one and inactive in another. Active and inactive are the calls of the source. Calls come from the whole dose curve; as a rule, active = well fitted inhibition curve with a large enough effect; inconclusive = small, poorly fitted or top-dose-only effect; inactive = flat fitted curve, though single readings scatter.

Key:
CRL-7250 = normal cell line; assay: Cytotoxic Profiling of Annotated Libraries Using Quantitative High-Throughput Screening (AID 1296008); settings: Five cell lines viability, CellTiter-Glo ATP luminescence, 48-72 h; max response: hits give low values; for max response: % is set by controls: 0 for no effect and ±100 for the full control effect
How it was run: (§1)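 Cytotoxicity was measured as CellTiter-Glo ATP luminescence, read after 10 min at room temperature. Compound treatment of the cells lasted 48 or 72 hr at 37 degrees Celsius in a qHTS format.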

KB-3-1 = assay: as above; settings: Five cell lines viability, CellTiter-Glo ATP luminescence, 48-72 h; max response: hits give low values
How it was run: as §1

MCC-13 = assay: qHTS assay to identify novel small-molecules to repurpose for Merkel cell carcinoma treatment (AID 1296009); settings: MCC and control cell lines, CellTiter-Glo viability, 72 h; series mostly up to 46 µM
How it was run: (§2)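 Cell viability measured by CellTiter-Glo following 72 hr compound treatment at 37 degree celsius, with NPC and MIPE libraries tested in 8- and 11-point concentration series.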

MKL-1 = assay: as above; settings: MCC and control cell lines, CellTiter-Glo viability, 72 h; series mostly up to 46 µM
How it was run: as §2

HaCat [1] = assay: Cytotoxic Profiling of Annotated Libraries Using Quantitative High-Throughput Screening (AID 1296008); settings: Five cell lines viability, CellTiter-Glo ATP luminescence, 48-72 h; max response: hits give low values; for max response: % is set by controls: 0 for no effect and ±100 for the full control effect
How it was run: as §1

NIH3T3 = assay: as above; settings: Five cell lines viability, CellTiter-Glo ATP luminescence, 48-72 h; max response: hits give low values
How it was run: as §1

HACAT [2] = assay: qHTS assay to identify novel small-molecules to repurpose for Merkel cell carcinoma treatment (AID 1296009); settings: MCC and control cell lines, CellTiter-Glo viability, 72 h; at 44.8 µM (top of the series) unless noted
How it was run: as §2

MCC-26 = assay: as above; settings: MCC and control cell lines, CellTiter-Glo viability, 72 h; series mostly up to 46 µM
How it was run: as §2

MKL-2 = assay: as above; settings: MCC and control cell lines, CellTiter-Glo viability, 72 h; series mostly up to 46 µM
How it was run: as §2

HEK293 = assay: Cytotoxic Profiling of Annotated Libraries Using Quantitative High-Throughput Screening (AID 1296008); settings: Five cell lines viability, CellTiter-Glo ATP luminescence, 48-72 h; max response: hits give low values; for max response: % is set by controls: 0 for no effect and ±100 for the full control effect
How it was run: as §1

PC15 = assay: qHTS profiling for inhibitors of Plasmodium falciparum proliferation (AID 504749); settings: P. falciparum in erythrocytes, SYBR Green DNA, 72 h; series mostly up to 28.7 µM
How it was run: (§3)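 In a 72 h erythrocytic culture (37 C, humidified, 5% CO2) at 2.5% hematocrit and 0.3% starting parasitemia, compounds were tested; SYBR Green I in detergent lysis buffer stained parasite DNA overnight.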

PC26 = assay: as above; settings: P. falciparum in erythrocytes, SYBR Green DNA, 72 h; series mostly up to 28.7 µM
How it was run: as §3

PC49 = assay: as above; settings: P. falciparum in erythrocytes, SYBR Green DNA, 72 h; series mostly up to 28.7 µM
How it was run: as §3

SC27B = assay: as above; settings: P. falciparum in erythrocytes, SYBR Green DNA, 72 h; series mostly up to 28.7 µM
How it was run: as §3

TAB109 = assay: as above; settings: P. falciparum in erythrocytes, SYBR Green DNA, 72 h; series mostly up to 28.7 µM
How it was run: as §3

TAB113 = assay: as above; settings: P. falciparum in erythrocytes, SYBR Green DNA, 72 h; series mostly up to 28.7 µM
How it was run: as §3

TAB165 = assay: as above; settings: P. falciparum in erythrocytes, SYBR Green DNA, 72 h; series mostly up to 28.7 µM
How it was run: as §3

PAD = assay: as above; settings: P. falciparum in erythrocytes, SYBR Green DNA, 72 h; series mostly up to 28.7 µM
How it was run: as §3

W2 = assay: as above; settings: P. falciparum in erythrocytes, SYBR Green DNA, 72 h; series mostly up to 28.7 µM
How it was run: as §3
Note: nearly all actives have a fitted effect of over 60% in size.
Potency is the fitted concentration of half-maximal effect.

Cc1ccc(C(C)(O)c2nc3ccccc3s2)c(C)c1 (stereo not given)
active: Potency (MKL-1) 16.6 µM
inactive: max response (CRL-7250) 0.7% | max response (KB-3-1) 4.83% | Potency (MCC-13)

Cc1cccc(Nc2nc(-c3ccncc3)cs2)c1
active: Potency (NIH3T3) 11.8 µM and 7.31 µM
inactive: max response (CRL-7250) -0.257% | outcome (HaCat [1]) | outcome (HACAT [2]) | Potency (MCC-13) | Potency (MCC-26) | Potency (MKL-1) | Potency (MKL-2)

COc1cc2c(cc1OC)CN(CCc1ccc(NC(=O)c3cc(OC)c(OC)cc3NC(=O)c3cnc4ccccc4c3)cc1)CC2
active: Potency (HEK293) 11.4 µM
inactive: max response (HEK293) -20.5% | max response (HaCat [1]) -17.1% | outcome (KB-3-1) | max response (NIH3T3) -16.8% | Potency (MCC-13) | Potency (MCC-26) | Potency (MKL-1) | Potency (MKL-2)

O=c1cc(-c2ccccc2)oc2cc(O)c(O)c(O)c12
inactive: max response (HEK293) -21.5% | max response (HaCat [1]) 1.36% | max response (KB-3-1) -0.922% | max response (NIH3T3) -19.1% | Potency (MCC-13) | Potency (MCC-26) | Potency (MKL-1)

Nc1ncnc2c1nc(Cl)n2[C@@H]1O[C@H](CO)[C@@H](O)[C@@H]1O
inactive: max response (HEK293) 0.527% | Potency (MCC-13)
active: Potency (HaCat [1]) 14.8 µM | Potency (NIH3T3) 26.4 µM

COc1ccc(-n2c(C)c([N+](=O)[O-])c3ccc(O)cc32)cc1
inactive: max response (HEK293) -7.19% | max response (HaCat [1]) -25.5% | max response (KB-3-1) -1.9% | max response (NIH3T3) 4.92% | Potency (MCC-13) | Potency (MCC-26) | Potency (MKL-1) | Potency (MKL-2)

C=CCc1ccc(O)c(-c2ccc(O)c(CC=C)c2)c1
inactive: max response (HEK293) -27.3% | max response (NIH3T3) -7.37% | Potency (MCC-13) | Potency (MCC-26)
active: Potency (HaCat [1]) 20.9 µM

CO[C@H]1C[C@@H]2CC[C@@H](C)[C@@](O)(O2)C(=O)C(=O)N2CCCC[C@@H]2C(=O)O[C@H]([C@H](C)C[C@@H]2CC[C@H](OP(C)(C)=O)[C@H](OC)C2)CC(=O)[C@H](C)C=C(C)[C@@H](O)[C@@H](OC)C(=O)[C@H](C)C[C@H](C)C=CC=CC=C1C
inactive: max response (CRL-7250) -18.4% | outcome (HaCat [1]) | max response (NIH3T3) 4.15% | outcome (HACAT [2]) | Potency (MCC-13) | Potency (MCC-26) | Potency (MKL-2)

O=C(O)c1cc(O)c2c(c1)C(=O)c1cccc(O)c1C2=O
inactive: max response (HEK293) -16.6% | outcome (HaCat [1]) | max response (KB-3-1) 0.608% | max response (NIH3T3) 0.522% | outcome (HACAT [2]) inactive [at 92 µM] | Potency (MCC-13) | Potency (MKL-1) | Potency (MKL-2)

CC[C@]1(O)C[C@@H]2CN(CCc3c([nH]c4ccccc34)[C@@](C(=O)OC)(c3cc4c(cc3OC)N(C=O)[C@@H]3C45CCN4CC=C[C@](CC)([C@H]45)[C@@H](OC(C)=O)[C@]3(O)C(=O)OC)C2)C1 (stereo not given in full)
inactive: max response (CRL-7250) -20.2% | max response (NIH3T3) -0.0535% | Potency (MCC-13) | Potency (MCC-26) | Potency (MKL-1)

COC[C@@H](c1ccc(C(F)(F)F)cc1)N1CCN(C2(C)CCN(C(=O)c3c(C)ncnc3C)CC2)C[C@H]1C
inactive: max response (CRL-7250) -6.4% | max response (HaCat [1]) -0.948% | max response (KB-3-1) 5.03% | Potency (MCC-13) | Potency (MCC-26) | Potency (MKL-1) | Potency (MKL-2)

COc1cc(N2CCC(N3CCN(C)CC3)CC2)ccc1Nc1ncnc(Nc2ccccc2S(=O)(=O)C(C)C)n1
active: Potency (HEK293) 14.6 µM | Potency (HaCat [1]) 7.31 µM | Potency (KB-3-1) 8.33 µM | Potency (NIH3T3) 3.32 µM and 3.66 µM
inactive: Potency (MKL-2)

CC[C@H]1OC(=O)[C@H](C)C(=O)[C@H](C)[C@@H](O[C@H]2O[C@H](C)C[C@H](N(C)C)[C@@H]2O)[C@](C)(OC)C[C@@H](C)C(=O)[C@H](C)[C@H]2N(CCCCn3cnc(-c4cccnc4)c3)C(=O)O[C@]12C
inactive: max response (CRL-7250) -7.01% | max response (HaCat [1]) -0.424% | max response (KB-3-1) 2.84% | Potency (MCC-13) | Potency (MCC-26) | Potency (MKL-1) | Potency (MKL-2)

CC1(C)O[C@H]2C[C@@H]3[C@H]4CCC5=CC(=O)C=C[C@]5(C)[C@@]4(F)[C@@H](O)C[C@]3(C)[C@]2(C(=O)CO)O1
active: Potency (MKL-1) 18.7 µM
inactive: outcome (PC15) | Potency (PC26) | outcome (PC49) | Potency (SC27B) | outcome (TAB109) | Potency (TAB113) | Potency (TAB165) | max response (CRL-7250) -11.3% | max response (HaCat [1]) -12.9% | max response (KB-3-1) 1.25% | Potency (MCC-13) | Potency (MCC-26)

CC(C)C(=O)Nc1ncc(-c2cc(C(F)F)nn2-c2c(Cl)cccc2Cl)s1
inactive: max response (CRL-7250) -16.9% | max response (HaCat [1]) -19.8% | Potency (MKL-1)

Cc1ccn(-c2ccc(-c3ncco3)cc2)c(=O)c1-c1ccc2nc(N)ncc2c1
active: Potency (CRL-7250) 1.66 µM and 5.17 µM
inactive: max response (HaCat [1]) -12.1% and -22.1% | max response (KB-3-1) 0.602% and 6.68% | Potency (MCC-13) | Potency (MKL-1)

CC/C(=C(\c1ccccc1)c1ccc(OCCN(C)C)cc1)c1ccccc1
inactive: outcome (PAD) | outcome (PC49) | max response (CRL-7250) -3.24% | max response (HaCat [1]) -10.4% | max response (KB-3-1) -11%
active: Potency (W2) 13.5 µM | Potency (MKL-2) 26.6 µM

Cc1ccc([C@@H]2O[C@H](CO)[C@@H](O)[C@H](O)[C@@H]2O)cc1Cc1ccc(-c2ccc(F)cc2)s1
inactive: outcome (HaCat [1]) | outcome (KB-3-1) | outcome (NIH3T3) | outcome (HACAT [2]) | Potency (MCC-13) | Potency (MCC-26) | Potency (MKL-1) | Potency (MKL-2)
active: Potency (HEK293) 14.8 µM

CC(=O)OC1C(C)OC(Oc2c(-c3ccc(O)cc3)oc3cc(O)cc(O)c3c2=O)C(O)C1OC(C)=O (stereo not given)
inactive: max response (CRL-7250) -21.1% | max response (KB-3-1) 7.1% | Potency (MCC-13) | Potency (MCC-26)
